Measurements from PubChem BioAssay (Tox21).
“And” between values parts separate entries of the source, which are not always exact repeats. Equal entries are not always repeated. Inconclusive results are not listed. Entries that show only a call come without a potency. Where a structure was tested more than once in an assay, its records may differ in their call. The source made the active and inactive calls. Unless noted, calls come from the whole dose curve; as a rule, active = well fitted curve in the direction sought with a large enough effect in the repeat runs; inconclusive = weak or mixed curves; inactive = no such curve, though single readings can be large; an effect the other way counts as inactive or inconclusive.

Assays:
[1] = qHTS assay to identify small molecule antagonists of the estrogen receptor alpha (ER-alpha) signaling pathway using the BG1 cell line in the presence of 0.1 nM 17-beta-estradiol - cell viability counter screen (AID 1259241); note: nearly all actives have a fitted effect of over 40% in size; note: potency is the fitted concentration of half-maximal effect
Outline: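 VM7Luc4E2 cells (endogenous full-length ER-alpha, 4xERE-luciferase), cultured 5 days in charcoal-stripped serum, exposed to compounds with 0.1 nM 17beta-estradiol (final) for 22 hr at 37C. Viability read in same wells as live-cell protease fluorescence after 30 min.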

[2] = qHTS assay to identify small molecule antagonists of the androgen receptor (AR) signaling pathway using the MDA cell line in the presence of 0.5 nM R1881 - cell viability counter screen (AID 1259242); note: nearly all actives have a fitted effect of over 45% in size; note: potency is the fitted concentration of half-maximal effect
Outline: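 Steps: plate MDA-kb2 cells, rest 5 hr at 37C without CO2; pin in compounds in DMSO; add R1881 to 0.5 nM final; incubate 16 hr; add CellTiter-Fluor, 30 min; read fluorescence.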

[3] = biological target: Androgen receptor (Homo sapiens) (UniProt P10275); assay: qHTS assay to identify small molecule antagonists of the androgen receptor (AR) signaling pathway using the MDA cell line in the presence of 0.5 nM R1881 (AID 1259243); note: nearly all actives have a fitted effect of over 50% in size; note: potency is the fitted concentration of half-maximal effect
Outline: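 Stably transfected MDA-kb2 cells express luciferase from an MMTV promoter bearing both AR and GR response elements. Compounds plus 0.5 nM R1881 (final) were incubated 16 hr at 37C without CO2, then luminescence measured.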

[4] = qHTS assay to identify small molecule phospholipidosis (PLD) inducers (AID 1259344; active = well fitted curve in the direction sought with a large enough effect; an effect the other way counts as inactive or inconclusive)
Outline: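 Accumulated phospholipid, stained red by LipidTOX during 24 h compound treatment of HepG2 cells at 37 C, is quantified from images as pit number and intensity, normalised per cell using Hoechst-stained nuclei.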

[5] = qHTS assay to identify small molecule HDAC inhibitors - cell viability counter screen (AID 1259365); note: series mostly up to about 92 µM; nearly all actives have a fitted effect of over 50% in size
Outline: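 Wild-type HCT-116 cells, 1,500/well, cultured overnight, then compound-treated 2 h at 37 C. Viability measured as ATP luminescence with CellTiter-Glo after 30 min at room temperature.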

[6] = qHTS assay to identify small molecule agonists of the sonic hedgehog signaling (Shh) pathway - cell viability counter screen (AID 1259366); note: nearly all actives have a fitted effect of over 50% in size; note: potency is the fitted concentration of half-maximal effect
Outline: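 NIH/3T3-derived Gli1-Luc reporter cells, 2,000 per well, received compound after 4 h and were treated about 23 h at 37C. Viability measured in the same wells by CellTiter-Fluor fluorescence after 1 h.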

[7] = qHTS assay to identify small molecule antagonists of the sonic hedgehog signaling (Shh) pathway - cell viability counter screen (AID 1259367); note: nearly all actives have a fitted effect of over 55% in size; note: potency is the fitted concentration of half-maximal effect
Outline: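 CellTiter-Fluor signal in conditioned medium-stimulated 3T3 Gli1-Luc cells, 23 hr compound exposure, 37C.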

[8] = qHTS assay to identify small molecule agonists of the sonic hedgehog signaling (Shh) pathway (AID 1259368; calls by dose curve;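 note: NIH/3T3-derived 3T3Gli1-Luc cells carrying a stable Gli1-driven firefly luciferase reporter; series mostly up to about 92 µM; nearly all actives have a fitted effect of over 15% in size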)
Outline: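 Cells of a mouse NIH/3T3 clone stably expressing luciferase under the Gli1 transcriptional response element are exposed to test chemicals for 24 hr at 37 C. Pathway activation is detected as a rise in luminescence.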

[9] = qHTS assay to identify small molecule antagonists of the sonic hedgehog signaling (Shh) pathway (AID 1259369; calls by dose curve; note: nearly all actives have a fitted effect of over 45% in size; note: potency is the fitted concentration of half-maximal effect)
Outline: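 Cells are plated and held 4hr at 37 C, compounds (DMSO) are pinned in, conditioned medium is added to stimulate the pathway, and after 24hr luciferase reagent is added for 30min before luminescence is read.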

[10] = qHTS assay to identify small molecule agonists of the androgen receptor (AR) signaling pathway in the presence of an antagonist - cell viability counter screen (AID 1259379); note: nearly all actives have a fitted effect of over 25% in size; note: potency is the fitted concentration of half-maximal effect
Outline: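 Cytotoxicity is assessed by CellTiter-Fluor in MDA-kb2 cells carrying an MMTV-driven luciferase reporter. Cells receive 3.0uM nilutamide plus compounds at 15 concentrations and incubate 16 hr at 37C without CO2 before fluorescence reading.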

[11] = qHTS assay to identify small molecule agonists of the estrogen receptor beta (ER-beta) signaling pathway - cell viability counter screen (AID 1259380); note: nearly all actives have a fitted effect of over 30% in size; note: potency is the fitted concentration of half-maximal effect
Outline: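 Cytotoxicity is measured in parallel with the reporter screen: after 16 hr compound exposure at 37C and a 2 hr LiveBLAzer step, CellTiter-Glo is added to the same ER-beta-UAS-bla HEK293T wells and luminescence read after 30 min.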

[12] = biological target: Androgen receptor (Homo sapiens) (UniProt P10275); assay: qHTS assay to identify small molecule agonists of the androgen receptor (AR) signaling pathway in the presence of an antagonist (AID 1259381; calls by dose curve; note: nearly all actives have a fitted effect of over 15% in size)
Outline: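 Agonist-mode confirmation screen: human MDA-kb2 cells stably expressing luciferase under an MMTV promoter bearing AR and GR response elements, co-treated with 3.0uM nilutamide (final). Luminescence measured after 16hr compound incubation.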

[13] = qHTS assay to identify small molecule antagonists of the estrogen receptor beta (ER-beta) signaling pathway - cell viability counter screen (AID 1259382); note: nearly all actives have a fitted effect of over 55% in size; note: potency is the fitted concentration of half-maximal effect
Outline: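 Cytotoxicity counter screen multiplexed with the beta-lactamase antagonist assay: GripTite HEK293T ER-beta-bla cells were treated 16 hr with test chemicals in the presence of 1nM 17-beta-estradiol, and viability was measured by CellTiter-Glo.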

[14] = qHTS assay to identify small molecule agonists or antagonists of the thyroid stimulating hormone receptor (TSHR) signaling pathway - wild type cell line counter screen (AID 1259384; calls by dose curve)
Outline: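 Counter screen in untransfected Hek293: compounds (15-point titration, triplicate) plus phosphodiesterase inhibitor Ro20-1724 added after 18 h plating; 30 min RT. Intracellular cAMP via competitive d2/cryptate immunoassay, 1 h incubation.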

[15] = biological target: Thyrotropin receptor (Homo sapiens) (UniProt P16473); assay: qHTS assay to identify small molecule antagonists of the thyroid stimulating hormone receptor (TSHR) signaling pathway (AID 1259385; calls by dose curve; note: nearly all actives have a fitted effect of over 20% in size; note: potency is the fitted concentration of half-maximal effect)
Outline: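 Antagonist mode: compound-treated TSHR-expressing HEK293 cells were stimulated with 1.5 ng/mL TSH (final) in presence of Ro20-1724 for 30 min at RT. HTRF cAMP detection after 1 h; each compound tested at 15 concentrations, triplicate.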

[16] = qHTS assay to identify small molecule agonists of the estrogen receptor alpha (ER-alpha) signaling pathway in the presence of an antagonist - cell viability counter screen (AID 1259386); note: series mostly up to about 92 µM; nearly all actives have a fitted effect of over 30% in size
Outline: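 Cytotoxicity was measured in parallel with the ERE-luciferase agonist screen, in the same wells. The cells were VM7Luc4E2, which endogenously express ER-alpha, and treatment was with compounds plus 10.0nM ICI-182,780 for 22hr.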

[17] = biological target: Estrogen receptor (Homo sapiens) (UniProt P03372); assay: qHTS assay to identify small molecule antagonists of the estrogen receptor alpha (ER-alpha) signaling pathway using the BG1 cell line in the presence of 0.1 nM 17-beta-estradiol (AID 1259244); note: nearly all actives have a fitted effect of over 50% in size; note: potency is the fitted concentration of half-maximal effect
Outline: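 Antagonist mode: compounds in DMSO are pinned onto VM7Luc4E2 reporter cells, 0.1 nM final 17beta-estradiol is added, and after 22 h at 37C luciferase luminescence is measured with ONE-Glo.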

[18] = qHTS assay to identify small molecule HDAC inhibitors (AID 1259364);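 note: wild-type HCT-116 cells with endogenous class I/II HDAC activity; top concentration of the series differs between compounds; nearly all actives have a fitted effect of over 45% in size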
Outline: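 Cells (HCT-116, wild type) are seeded at 1,500 per well, incubated overnight, treated with compound in DMSO for 2 hr, then developed with HDAC-Glo I/II reagent for 30 min at room temperature.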

[19] = biological target: Estrogen receptor (Homo sapiens) (UniProt P03372); assay: qHTS assay to identify small molecule agonists of the estrogen receptor alpha (ER-alpha) signaling pathway in the presence of an antagonist (AID 1259383; calls by dose curve; note: top concentration of the series differs between compounds; nearly all actives have a fitted effect of over 15% in size)
Outline: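 Agonist-mode confirmation in the presence of the ER antagonist ICI-182,780 at 10.0nM final. Breast-derived VM7Luc4E2 reporter cells were exposed to compounds for 22hr, and ERE-driven luciferase was quantified by luminescence.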

[20] = biological target: Estrogen receptor beta (Homo sapiens) (UniProt Q92731); assay: qHTS assay to identify small molecule agonists of the estrogen receptor beta (ER-beta) signaling pathway (AID 1259377; active = well fitted activation curve with a large enough effect in the signal ratio in the repeat runs, not every such curve was filed as active; the % refers to the signal ratio)
Outline: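 ER-beta-UAS-bla HEK293T cells in medium with 2% charcoal-stripped FBS were exposed to compounds for 16 h at 37C. Beta-lactamase reporter activity was read as fluorescence after 2 h with LiveBLAzer B/G FRET substrate at room temperature.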

Chain of Androgen receptor (Homo sapiens) (P10275 whole entry, looked up): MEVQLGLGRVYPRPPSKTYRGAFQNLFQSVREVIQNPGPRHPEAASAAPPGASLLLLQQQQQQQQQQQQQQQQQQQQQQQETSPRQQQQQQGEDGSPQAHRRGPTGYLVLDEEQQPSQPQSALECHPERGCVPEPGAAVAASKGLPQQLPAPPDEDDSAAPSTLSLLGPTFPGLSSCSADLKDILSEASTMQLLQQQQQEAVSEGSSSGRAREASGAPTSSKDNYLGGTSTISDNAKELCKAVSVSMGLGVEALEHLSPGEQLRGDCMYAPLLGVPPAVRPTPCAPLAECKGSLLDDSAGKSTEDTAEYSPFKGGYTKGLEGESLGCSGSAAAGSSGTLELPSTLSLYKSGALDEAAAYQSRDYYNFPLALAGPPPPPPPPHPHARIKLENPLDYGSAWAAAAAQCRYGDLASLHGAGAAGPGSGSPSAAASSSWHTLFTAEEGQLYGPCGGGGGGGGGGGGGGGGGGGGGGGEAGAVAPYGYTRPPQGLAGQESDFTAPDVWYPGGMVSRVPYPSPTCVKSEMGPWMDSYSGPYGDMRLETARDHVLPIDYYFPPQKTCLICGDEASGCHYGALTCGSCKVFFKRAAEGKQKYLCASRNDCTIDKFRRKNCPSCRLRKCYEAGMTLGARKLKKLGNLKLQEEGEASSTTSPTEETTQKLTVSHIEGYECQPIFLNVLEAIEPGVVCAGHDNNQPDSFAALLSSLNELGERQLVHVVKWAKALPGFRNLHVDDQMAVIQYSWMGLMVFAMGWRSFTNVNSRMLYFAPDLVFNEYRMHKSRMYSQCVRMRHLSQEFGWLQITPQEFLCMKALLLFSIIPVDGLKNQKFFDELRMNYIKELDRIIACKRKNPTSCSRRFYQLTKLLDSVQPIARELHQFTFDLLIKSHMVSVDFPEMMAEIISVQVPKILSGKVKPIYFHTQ
Chain of Thyrotropin receptor (Homo sapiens) (P16473 whole entry, looked up): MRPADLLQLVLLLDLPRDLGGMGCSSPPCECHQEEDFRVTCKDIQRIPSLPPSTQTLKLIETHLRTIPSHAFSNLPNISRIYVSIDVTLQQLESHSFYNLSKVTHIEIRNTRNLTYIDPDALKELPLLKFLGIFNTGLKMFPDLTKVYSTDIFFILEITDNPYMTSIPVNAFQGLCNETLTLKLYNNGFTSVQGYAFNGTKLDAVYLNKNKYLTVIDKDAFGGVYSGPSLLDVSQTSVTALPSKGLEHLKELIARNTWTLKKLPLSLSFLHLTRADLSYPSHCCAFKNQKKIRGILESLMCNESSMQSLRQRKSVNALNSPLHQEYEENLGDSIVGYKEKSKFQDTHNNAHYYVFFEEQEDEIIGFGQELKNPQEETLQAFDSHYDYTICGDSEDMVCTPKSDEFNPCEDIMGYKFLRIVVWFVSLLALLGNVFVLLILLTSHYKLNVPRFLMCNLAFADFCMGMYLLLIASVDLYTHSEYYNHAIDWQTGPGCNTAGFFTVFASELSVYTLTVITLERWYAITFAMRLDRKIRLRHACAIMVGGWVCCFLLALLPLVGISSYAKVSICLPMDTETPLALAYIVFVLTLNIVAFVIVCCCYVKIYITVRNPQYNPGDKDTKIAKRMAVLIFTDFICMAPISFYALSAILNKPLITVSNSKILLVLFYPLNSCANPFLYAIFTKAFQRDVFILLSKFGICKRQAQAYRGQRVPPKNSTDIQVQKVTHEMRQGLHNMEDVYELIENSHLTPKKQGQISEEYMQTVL
Chain of Estrogen receptor (Homo sapiens) (P03372 whole entry, looked up): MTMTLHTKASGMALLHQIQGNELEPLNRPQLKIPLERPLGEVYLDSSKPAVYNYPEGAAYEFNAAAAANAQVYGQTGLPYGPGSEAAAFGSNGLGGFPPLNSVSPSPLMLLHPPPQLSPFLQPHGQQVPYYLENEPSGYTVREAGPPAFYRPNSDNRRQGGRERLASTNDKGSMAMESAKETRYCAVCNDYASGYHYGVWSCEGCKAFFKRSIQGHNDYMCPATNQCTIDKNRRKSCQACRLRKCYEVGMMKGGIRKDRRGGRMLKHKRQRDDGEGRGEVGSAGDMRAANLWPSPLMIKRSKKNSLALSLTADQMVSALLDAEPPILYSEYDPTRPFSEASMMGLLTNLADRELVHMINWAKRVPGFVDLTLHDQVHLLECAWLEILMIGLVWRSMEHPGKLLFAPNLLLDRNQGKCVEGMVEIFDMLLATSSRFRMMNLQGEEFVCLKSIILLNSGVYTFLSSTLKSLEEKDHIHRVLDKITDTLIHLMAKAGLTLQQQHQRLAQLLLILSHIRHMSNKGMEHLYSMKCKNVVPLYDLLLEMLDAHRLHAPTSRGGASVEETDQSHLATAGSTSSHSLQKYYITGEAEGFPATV
Chain of Estrogen receptor beta (Homo sapiens) (Q92731 whole entry, looked up): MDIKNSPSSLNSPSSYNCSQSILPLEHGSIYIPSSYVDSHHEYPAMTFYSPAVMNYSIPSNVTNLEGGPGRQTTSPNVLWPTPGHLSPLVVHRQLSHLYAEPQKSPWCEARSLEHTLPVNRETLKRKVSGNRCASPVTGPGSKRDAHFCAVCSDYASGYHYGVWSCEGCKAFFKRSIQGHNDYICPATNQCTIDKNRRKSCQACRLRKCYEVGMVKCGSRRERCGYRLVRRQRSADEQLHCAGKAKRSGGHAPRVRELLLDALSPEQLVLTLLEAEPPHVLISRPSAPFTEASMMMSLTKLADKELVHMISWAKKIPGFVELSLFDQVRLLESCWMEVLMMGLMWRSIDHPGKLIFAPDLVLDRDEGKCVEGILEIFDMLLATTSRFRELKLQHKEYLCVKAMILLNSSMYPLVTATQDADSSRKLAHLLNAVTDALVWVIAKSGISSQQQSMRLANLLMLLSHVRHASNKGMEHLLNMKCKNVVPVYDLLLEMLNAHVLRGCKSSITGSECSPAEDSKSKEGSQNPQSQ

SMILES | Potency [1] | Potency [2] | Potency [3] | Potency [4] | Potency [5] | Potency [6] | Potency [7] | outcome [8] | Potency [9] | Potency [10] | Potency [11] | Potency [12] | Potency [13] | Potency [14] | Potency [15] | Potency [16] | Potency [17] | Potency [18] | Potency [19] | Potency [20]
CCCCCCc1ccc(O)cc1O | inactive | inactive | 43.4 µM (active) and 48.6 µM (active) and 23.7 µM (active) | inactive | inactive | 48.7 µM (active) and 61.1 µM (active) and inactive | 61.1 µM (active) and inactive | inactive | 43.4 µM (active) | inactive | 48.7 µM (active) and 48.6 µM (active) | inactive | 48.7 µM (active) and inactive | inactive | inactive | inactive |  |  |  | 
O=C1OC2(c3ccccc31)c1cc(Br)c(O)c(Br)c1Oc1c2cc(Br)c(O)c1Br | 7.81 µM (active) and 22.3 µM (active) and 11.9 µM (active) | 4.93 µM (active) and 25 µM (active) and 10.6 µM (active) |  | inactive |  | inactive | inactive | inactive | inactive | 7.81 µM (active) and 22.3 µM (active) and 11.9 µM (active) | inactive |  | inactive |  | 24.7 µM (active) and 21.1 µM (active) |  | inactive | inactive | inactive | 
CCOc1ccc(NC(C)=O)cc1 | inactive | inactive | inactive | inactive | inactive | inactive | inactive | inactive | inactive | inactive | inactive | inactive | inactive | inactive | inactive |  | inactive | inactive | inactive | inactive
CCCCCCCC(=O)OCC(COC(=O)CCCCCCC)OC(=O)CCCCCCC | inactive | inactive |  | inactive | inactive | inactive | inactive | inactive | inactive | inactive | inactive |  | inactive | inactive | inactive |  | inactive | inactive | inactive | inactive
CN(C)CCOC(c1ccccc1)c1ccccc1 | inactive | inactive | inactive | inactive | inactive | inactive | inactive | inactive | inactive | inactive | inactive | inactive | inactive | inactive | inactive |  | inactive | inactive | inactive | inactive
CCCCOC(=O)c1ccc(O)cc1 | inactive | inactive | inactive | inactive | inactive | inactive | inactive | inactive | inactive | inactive | inactive | inactive | inactive | inactive | inactive |  |  |  |  | inactive
CCN(CC)C(=O)c1cccc(C)c1 | inactive | inactive |  | inactive |  | inactive | inactive | inactive | inactive | inactive | inactive |  | inactive | inactive | inactive |  | inactive | inactive | inactive | inactive
NS(=O)(=O)c1cc2c(cc1Cl)NCNS2(=O)=O | inactive | inactive |  | inactive |  | inactive | inactive | inactive | inactive | inactive | inactive |  | inactive | inactive | inactive | inactive | inactive | inactive | inactive | inactive
CS(=O)(=O)OCCCCOS(C)(=O)=O | inactive | inactive |  | inactive |  | inactive | inactive | inactive | inactive | inactive | inactive |  | inactive | inactive | inactive |  | inactive | inactive | inactive | 
CCCCCCCCCCCCCCCC[N+](C)(C)Cc1ccccc1 | inactive | 50.1 µM (active) and 55.5 µM (active) and 26.6 µM (active) |  | inactive |  | 70.8 µM (active) and 35 µM (active) | inactive | inactive | 1.78 µM (active) and 6.98 µM (active) and 150 nM (active) | 35.5 µM (active) and 55.5 µM (active) | 14.1 µM (active) and 22.1 µM (active) and 11.9 µM (active) |  | 35.5 µM (active) and 17.5 µM (active) and 10.6 µM (active) |  |  |  | 63.1 µM (active) and 55.5 µM (active) |  | inactive | inactive
CCc1nc(N)nc(N)c1-c1ccc(Cl)cc1 | inactive | inactive |  | inactive | inactive | inactive | inactive | inactive | 17.5 µM (active) and 27.3 µM (active) | inactive | 21.7 µM (active) and 18.8 µM (active) |  | inactive |  |  |  | 31.1 µM (active) and 48.6 µM (active) |  | inactive | inactive
CC12CCC(CC1)C(C)(C)O2 | inactive | inactive |  | inactive |  | inactive | inactive | inactive | inactive | inactive | inactive |  | inactive | inactive | inactive |  | inactive | inactive | inactive | 
CN1CCc2cccc3c2[C@H]1Cc1ccc(O)c(O)c1-3 | 49.1 µM (active) and 20.4 µM (active) | 55 µM (active) and 22.8 µM (active) |  | inactive |  | 27.6 µM (active) and 22.8 µM (active) | 30.9 µM (active) and 18.1 µM (active) and 21.1 µM (active) | inactive | 2.87 µM (active) and 18.8 µM (active) | 55 µM (active) and 22.8 µM (active) and 26.6 µM (active) | 55 µM (active) and 20.4 µM (active) |  | 30.9 µM (active) and 20.4 µM (active) and inactive | inactive | inactive |  | 49.1 µM (active) and 11.9 µM (active) | inactive | inactive | 
